Results taken from ChEMBL document CHEMBL3988442, “University of Dundee, Small-Polar-MMV Screening Library” (2021).
Among all 48,000 compounds or so, about 13,000 (27%) showed an effect of 50% or more. This is one part of the list.

System: Wolbachia pipientis
Assay: Anti-Wolbachia Cell-Based Screen
Type: functional
Parameters: scale not given: in the data most compounds retested in dose-response had high values
Conditions: 5 µM

Compound	Percent Effect [%]
OCCN(Cc1nc(-c2ccc3c(c2)OCO3)no1)CC1CC1	-12.91
Cc1cccc(CC(=O)NS(=O)(=O)c2ccc(F)c(F)c2)c1	-13.3
CC(=O)N1CCN(C2CCc3ccccc32)CC1 (stereo unspecified)	10.52
CC(=O)N1CCC(c2nccnc2-c2ccc(F)c(F)c2)CC1	101.1
COc1ccccc1CNC(=O)c1ccccc1-n1cnc(CN)c1	104.3
Cc1ccn(-c2ccc(N3CCCN(Cc4ccccc4)CC3)nn2)n1	1.996
Cc1ccc(-c2cn(C3CCN(C(=O)[C@H]4CCCO4)CC3)nn2)cc1	-12.17
CCc1nc2c(c(N(C)Cc3nncn3CCOC)n1)CCNCC2	0.734
O=C(C[S+]([O-])Cc1cccc(C(F)(F)F)c1)NC1CCCC1 (stereo unspecified)	-0.5467
CNC(=O)c1coc(-c2csc(C)n2)c1	7.776
CNC(=O)[C@@]12CCCN(c3ncccn3)[C@@H]1CN(C(=O)NC(C)C)C2	-11.1
CN(C)C(=O)CS(=O)(=O)Cc1cc(Cl)c2c(c1)OCO2	2.003
CN(C)S(=O)(=O)NCc1nc(-c2cccc(F)c2)c(-c2ccccn2)[nH]1	-1.399
Cc1cccc(C)c1OC1CN(Cc2cnn(C)c2)C1	-10.44
CO[C@H]1CC[C@H]2[C@H]1OCCN2Cc1ccc(F)c(F)c1.O=C(O)C(F)(F)F	110.9
CC1CCCCN1C(=O)c1cn(-c2ccc(C(F)(F)F)cn2)nn1 (stereo unspecified)	-15.67
CC(C)(C)c1cc(=O)[nH]c(-c2ccccc2CN2CCCCCC2)n1	107.3
CSCCCN1C[C@H]2CC[C@@H]1CN(Cc1[nH]cnc1C)C2	27.65
COc1cc(C2(C(=O)N3CCN(CC(C)O)CC3)CC2)ccc1C (stereo unspecified)	6.894
CC(=O)N(Cc1noc(C2CC2)n1)C1CCN(Cc2cc(C)on2)C1 (stereo unspecified)	124.1
COc1ccc(S(=O)(=O)Cc2noc(CC(C)C)n2)cc1	-2.844
Cc1nc(SC2CCN(c3sccc3C#N)C2=O)oc1C (stereo unspecified)	85.81
Cc1ccc(-c2nc(C(=O)N(C)CC(=O)N3CCCC3)cs2)c(C)c1	2.536
COCCNC(=O)c1ccc2ccc(N(C)CC3CC3)n2c1	103.1

Compound	Percent Effect [%]
COCC(=O)N1CCN(C(=O)CCc2ccsc2)CC1	-13.91
COc1coc(CN2CCCC3(CCC(=O)N(C4CC4)C3)C2)cc1=O (stereo unspecified)	7.748
Cc1ccc(S(=O)(=O)N2CCC(c3n[nH]cc3C(=O)N(C)C)CC2)cc1	124.5
CCN(C(=O)NCc1ncc(C)c(OC)c1C)C(C)c1cccnc1 (stereo unspecified)	-16.66
Cc1cnn(CC2CCCN2Cc2nnc(C3CC3)n2C)c1 (stereo unspecified)	103.3
O=C(CCc1cscn1)NS(=O)(=O)c1ccc2c(c1)CCC2	0.3885
CC(=O)N1N=C(c2ccccc2)OC1C(=O)NCCc1ccc(C)cc1 (stereo unspecified)	114.7
CNc1cc2c(nn1)CCN(C(=O)c1cccc3c1OCO3)C2	-1.864
Cc1ncsc1C(=O)NCCSCc1cccs1	-6.016
O=C(CC1CC1)NC1CCc2c(ccc(=O)n2CC2CC2)C1 (stereo unspecified)	-16.88
O=C(O)Cn1ccc(=O)c2ccccc21	101.5
Cn1c2c(ccc1=O)CC(NC(=O)Cc1ccsc1)CC2 (stereo unspecified)	-9.793
CC(C)CN1CCC2(Cc3ccccc3NC2=O)C1 (stereo unspecified)	2.79
c1cnc(NCc2n[nH]c3c2CCN(Cc2cccnc2)C3)nc1	-6.284
CC(C)c1nn(CC(=O)N2CCCCC2)c(=O)c2c1cnn2C(C)(C)C	-4.82
CNC(=O)c1ccc(NC(=O)NC(C)CCc2cccn2C)c(C)c1 (stereo unspecified)	7.929
CN1CCN(C(=O)C2(NC(N)=O)CCCCC2)Cc2ccccc21	-12.44
Cc1cc(C)nc(N2CC=C[C@@H]2C(=O)NCc2ccc3c(c2)OCO3)n1.Cl	87.31
CC(C)(C)C(=O)NCCC(=O)NC(C)(C)c1ccc2c(c1)OCCO2	1.419
Cc1ccc(CN2CCC3(CC2)NC(=O)CC3c2ccccc2)s1.O=C(O)C(F)(F)F (stereo unspecified)	95.7
O=C(C1CCOCC1)N1CCO[C@H]2[C@H](Oc3ccccn3)CC[C@@H]21.O=C(O)C(F)(F)F	-40.04
COc1ccc(CN2C[C@@H](CN(C)C)[C@@H](CO)C2)c(Cl)c1OC	-2.231
CC(C)C(=O)NC1CCCN(C(=O)c2ccc(O)c(Cl)c2)C1 (stereo unspecified)	88.73
CN(C1CCN(c2ccccn2)CC1)S(=O)(=O)N1CCOCC1	4.035

Compound	Percent Effect [%]
Cc1ccc(C(=O)Nc2cn[nH]c2)cc1C	-10.82
Cn1ccnc1-c1cccc(NC(=O)NCC(=O)NC(C)(C)C)c1	-2.22
Cc1ccc(N2CCC3(CCCN(C(=O)c4cccnc4)C3)C2)nn1.O=C(O)C(F)(F)F (stereo unspecified)	-9.172
CCCn1cc(C(=O)N2CCCC(c3nccn3CCOC)C2)c(C)n1 (stereo unspecified)	0.1706
CNC(=O)[C@@]12CCO[C@@H]1CCN(S(=O)(=O)c1ccccc1F)C2	-14.92
O=C(NC1CCCC1)[C@H]1C[C@H]2OCC[C@H]2N(Cc2ccoc2)C1.O=C(O)C(F)(F)F	13.19
Cc1cc2n(n1)CC(CNCc1cnn(-c3ccccc3)c1)CN2 (stereo unspecified)	-14.73
O=C(NCC1CCCOC1)c1ccc(-c2cccs2)[nH]c1=O (stereo unspecified)	1.044
CC(C)CN1CCc2[nH]cnc2C12CCN(C(=O)c1cnn(C)c1)CC2	18.71
NC(=O)C1CCN(C(=O)CCCc2ccc(Cl)c(Cl)c2)CC1	-6.164
O=C(CCn1ccc2ccccc21)N1CCN(Cc2cccnc2)CC1	-2.767
COc1ccccc1C(O)Cn1cc(C(=O)NCC2CC2)nn1 (stereo unspecified)	-12.95
CCC(Nc1nc(CCN)nc2ccccc12)c1cc(C)ccn1 (stereo unspecified)	5.857
CCc1nc(CNC2CCCc3c2cnn3CC)cs1 (stereo unspecified)	1.475
COc1cccc(CNC(=O)CC2CSc3ncc(C)c(=O)n32)c1 (stereo unspecified)	19.59
Cc1ccc(S(=O)(=O)N(C)c2ccsc2C(=O)NCC(C)C)cc1	110.5
Cc1ccc(CN2C[C@@H]3CCCO[C@@H]3[C@H](NS(C)(=O)=O)C2)o1.O=C(O)C(F)(F)F	-4.883
CC(=O)Nc1cc(C(=O)N2CCOCC2c2ccc(C)o2)ccc1F (stereo unspecified)	-2.563
Cc1cc(C(=O)NC2CCc3c(ccc(=O)n3CCN(C)C)C2)no1 (stereo unspecified)	93.45
NC1C=C(C(F)(F)F)NC=C1c1ccccc1 (stereo unspecified)	86.08
COc1ccc(CC(=O)N2CCN(C)c3ncccc3C2)cc1.O=C(O)C(F)(F)F	1.148
O=S(=O)(CCc1ccccc1)Nc1cc(Cl)ccn1	-16.02
CCC(NS(C)(=O)=O)c1ccccc1OC (stereo unspecified)	-5.645
CC(C)(C)C(=O)NCCC(=O)Nc1cc(C#N)cn1C(C)(C)C	-12.46

Compound	Percent Effect [%]
CCC(CC)c1cc(CNC(=O)N2CCCC(C(=O)NC)C2)on1 (stereo unspecified)	-0.3036
c1ccc(Oc2ncccc2CNCc2ccccn2)cc1	6.646
CCc1ncc(CN2CCCN(CC3CC3)C(C(C)C)C2)cn1 (stereo unspecified)	-1.309
COCC1CCN(C(=O)c2cc(-c3ccco3)nc3c(Cl)cccc23)C1 (stereo unspecified)	-13.75
CCc1nnc(CN2CCC(N3CCN(CC)C3=O)CC2)o1	119.1
CC(CN1CCOCC1)NC(=O)c1cccc2cn[nH]c12 (stereo unspecified)	6.229
Cc1cc(CNC(=O)NCc2cccs2)no1	116.2
OCC(CO)N1CCC(c2nccnc2Nc2cnccn2)CC1	132.8
O=C1OC2(CCN(C3CCCOC3)CC2)CN1CCc1ccccc1 (stereo unspecified)	0.1893
CCC(CNS(C)(=O)=O)Oc1ccccc1C (stereo unspecified)	8.016
COCC(=O)N1CCCC1c1nc(C)c2c(n1)N(CC(C)C)C(=O)CC2 (stereo unspecified)	117
Cc1cc(C)n(CC2CN(Cc3noc(C4CC4)n3)CCO2)n1 (stereo unspecified)	115.4
COc1ccc(C2=CCN(C(=O)C3CCC3)CC2)cc1	121.8
COCCNC(=O)c1cc(S(=O)(=O)N2CCCCCC2)cs1	97.81
Cc1cc(C)n(CC2CN(Cc3cscn3)CCO2)n1 (stereo unspecified)	-9.283
O=C(NC1CC1)[C@H]1CC[C@@H]2[C@@H](CCN2CCOCc2ccccc2)O1.O=C(O)C(F)(F)F	6.133
CCSc1ccccc1C(=O)NCCn1nc(C(F)(F)F)n(C)c1=O	-21.23
CN(C)CCNC(=O)c1cc2n(n1)CCN(C(=O)CC(C)(C)C)C2	4.361
Cc1ccc(S(=O)(=O)n2ccc(C(=O)NCC(F)(F)F)c2)cc1	31.33
CC(C)Oc1ccc(CNC(=O)CC(F)(F)F)cc1F	4.736
Clc1ccc2nc(N3CCC(NCCCC4CCOC4)CC3)sc2c1 (stereo unspecified)	5.411
Cc1cccc(N2CCC(N3CCCC4(CNC(=O)O4)C3)CC2)c1C (stereo unspecified)	-4.7
Cc1ccc(C(CNCc2cnn(C(C)C)c2)N2CCOCC2)s1 (stereo unspecified)	14.4
c1cc(C2CCN(Cc3nc(-c4ccsc4)no3)CC2)[nH]n1	-22.06
